Reference: PubChem BioAssay AID1159580 (chemical genetic matrix, 2015)
Where “and” joins values, the source holds several entries; their conditions need not be identical. Equal values may be shown once. Screen size: about 5,500 compounds; about 2,000 (36%) were called active. About 18% were inconclusive and are not listed. Cut-off read from the data, not from the text of the source: active = normalized growth mostly below about 0.91 (no sharp cut-off); inconclusive = no clear call, values can overlap the other calls; inactive = mostly above about 0.92. The list shows a part of the results.

Experiment: chemical genetic growth profiling, strain panel (AID 1159580);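 note: tested at 20 µM; growth read once vehicle control cultures reached saturation at 30 °C; 1 = growth at the plate median or of vehicle wells; lower values mean less growth of the strain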
Conditions: S. cerevisiae deletion strains, growth OD

Measured: normalized growth

COc1ccc2c(c1)OC/C(=C\c1ccc(OC)c(O)c1)C2=O
active: locus YAL013W, strain DEP1, stronger effect = lower value 0.72 | locus YAL026C, strain drs2, stronger effect = lower value 0.865 | locus YBL061C, strain skt5, stronger effect = lower value 0.905 | locus YBR009C, strain hhf1, stronger effect = lower value 0.781 | locus YBR021W, strain FUR4, stronger effect = lower value 0.796 | locus YBR023C, strain chs3, stronger effect = lower value 0.88 | locus YBR231C, strain swc5, stronger effect = lower value 0.8 | locus YBR279W, strain paf1, stronger effect = lower value 0.912 | locus YCL011C, strain gbp2, stronger effect = lower value 0.857 | locus YCL016C, strain dcc1, stronger effect = lower value 0.881 | locus YCL029C, strain bik1, stronger effect = lower value 0.772 | locus YCL069W, strain vba3, stronger effect = lower value 0.878 | locus YDL035C, strain GPR1, stronger effect = lower value 0.818 | locus YDL074C, strain BRE1, stronger effect = lower value 0.534 | locus YDL101C, strain DUN1, stronger effect = lower value 0.665 | locus YDL192W, strain arf1, stronger effect = lower value 0.748 | locus YDR101C, strain arx1, stronger effect = lower value 0.855 | locus YDR137W, strain rgp1, stronger effect = lower value 0.705 | locus YDR150W, strain NUM1, stronger effect = lower value 0.894 | locus YDR159W, strain sac3, stronger effect = lower value 0.8 | locus YDR162C, strain NBP2, stronger effect = lower value 0.475 | locus YDR297W, strain sur2, stronger effect = lower value 0.864 | locus YDR318W, strain mcm21, stronger effect = lower value 0.574 | locus YDR334W, strain swr1, stronger effect = lower value 0.894 | locus YDR388W, stronger effect = lower value 0.913 | locus YDR392W, strain spt3, stronger effect = lower value 0.206 | locus YDR502C, strain sam2, stronger effect = lower value 0.69 | locus YEL003W, strain gim4, stronger effect = lower value 0.806 | locus YEL061C, strain CIN8, stronger effect = lower value 0.623 | locus YER015W, strain faa2, stronger effect = lower value 0.874 | locus YER110C, stronger effect = lower value 0.79 | locus YER155C, strain BEM2 (second series), stronger effect = lower value 0.448 | locus YER155C, strain BEM2, stronger effect = lower value 0.301 | locus YER167W, strain BCK2, stronger effect = lower value 0.816 | locus YGL078C, strain dbp3, stronger effect = lower value 0.878 | locus YGL086W, strain mad1, stronger effect = lower value 0.517 | locus YGL173C, strain kem1, stronger effect = lower value 0.878 | locus YGL227W, strain vid30, stronger effect = lower value 0.813 | locus YGL240W, strain doc1, stronger effect = lower value 0.795 | locus YGL248W, strain PDE1, stronger effect = lower value 0.603 | locus YGL253W, strain hxk2, stronger effect = lower value 0.8 | locus YGR078C, strain PAC10, stronger effect = lower value 0.487 | locus YGR135W, strain pre9, stronger effect = lower value 0.684 | locus YGR229C, strain SMI1, stronger effect = lower value 0.386 | locus YGR252W, strain gcn5, stronger effect = lower value 0.545 | locus YHR013C, strain ard1, stronger effect = lower value 0.783 | locus YHR027C, strain rpn1, stronger effect = lower value 0.909 | locus YHR079C, strain IRE1 (second series), stronger effect = lower value 0.831 | locus YHR094C, strain hxt1, stronger effect = lower value 0.812 | locus YHR129C, strain ARP1, stronger effect = lower value 0.516 | locus YHR142W, strain chs7, stronger effect = lower value 0.727 | locus YHR200W, strain rpn10, stronger effect = lower value 0.864 | locus YIL066C, strain RNR3, stronger effect = lower value 0.665 | locus YIL073C, strain SPO22, stronger effect = lower value 0.631 | locus YIL125W, strain kgd1, stronger effect = lower value 0.916 | locus YIR030C, strain dcg1, stronger effect = lower value 0.854 | locus YJL095W, strain BCK1 (second series), stronger effect = lower value 0.899 | locus YJL129C, strain trk1, stronger effect = lower value 0.776 | locus YJL164C, strain tpk1, stronger effect = lower value 0.876 | locus YJL166W, strain qcr8, stronger effect = lower value 0.654 | locus YJL187C, strain SWE1 (second series), stronger effect = lower value 0.773 | locus YJR043C, strain POL32, stronger effect = lower value 0.731
0.262 (active) and 0.961 (inactive): locus YJL095W, strain BCK1, stronger effect = lower value
0.399 (active) and 0.978 (inactive): locus YHR030C, strain SLT2, stronger effect = lower value
inactive: locus YAL021C, strain ccr4, stronger effect = lower value 0.985 | locus YAL030W, strain snc1, stronger effect = lower value 0.935 | locus YBR171W, strain sec66, stronger effect = lower value 0.919 | locus YBR229C, strain ROT2, stronger effect = lower value 0.967 | locus YCR088W, strain abp1, stronger effect = lower value 0.954 | locus YDL005C, strain med2, stronger effect = lower value 0.984 | locus YDL040C, strain nat1, stronger effect = lower value 0.953 | locus YDL185W, strain tfp1, stronger effect = lower value 0.909 | locus YDR001C, strain nth1, stronger effect = lower value 0.953 | locus YDR069C, strain doa4, stronger effect = lower value 0.97 | locus YDR195W, strain ref2 1.11 | locus YDR335W, strain msn5, stronger effect = lower value 0.943 | locus YEL037C, strain rad23, stronger effect = lower value 0.954 | locus YEL061C, strain CIN8 (second series), stronger effect = lower value 0.935 | locus YER016W, strain bim1, stronger effect = lower value 0.949 | locus YER111C, strain swi4, stronger effect = lower value 0.964 | locus YFR010W, strain ubp6, stronger effect = lower value 0.944 | locus YGL167C, strain pmr1, stronger effect = lower value 0.947 | locus YHR079C, strain IRE1, stronger effect = lower value 0.968 | locus YJL092W, strain hpr5, stronger effect = lower value 0.94 | locus YJL115W, strain asf1, stronger effect = lower value 0.953 | locus YJL134W, strain LCB3, stronger effect = lower value 0.949 | locus YJL154C, strain vps35, stronger effect = lower value 0.969 | locus YJL168C, strain set2, stronger effect = lower value 0.948
